The supplement of paper PMC3545927
Some of the results follow. The true hit rate is not given.

B1: HC1547 (peptide)
chain: CAPPQPEYDLAGNASASA
B2: FS-1874 (peptide)
chain: CAVQARDLGPAGNASASA
B3: HC2260 (peptide)
chain: CAEVVTSTWCAGNASASA
B4: FS-2104 (peptide)
chain: CARVRRAAAEAGNASASA
B5: FS-2843 (peptide)
chain: CARVRRRLDLAGNASASA
B6: HC1408 (peptide)
chain: CAASKVKANLAGNASASA
B7: FS-1338 (peptide)
chain: CAHKKRSARDAGNASASA
B8: FS-1699 (peptide)
chain: CARETRSFTKAGNASASA
B9: FS-2918 (peptide)
chain: CARETRYVELAGNASASA
B10: FS-186 (peptide)
chain: CARETRSARDAGNASASA
B11: HC564 (peptide)
chain: CAAYALDTEVAGNASASA
B12: HC1743 (peptide)
chain: CAMEECSQALAGNASASA
B13: FS-2828 (peptide)
chain: CARTKRGWMWAGNASASA
B14: FS-2613 (peptide)
chain: CARTKRSWVWAGNASASA
B15: FS-3108 (peptide)
chain: CARTKRSSTTAGNASASA
B16: FS-2880 (peptide)
chain: CARACRGVTTAGNASASA
B17: FS-1841 (peptide)
chain: CARTKKSSVQAGNASASA
B18: FS-2468 (peptide)
chain: CARTRRISQTAGNASASA
B19: FS-2385 (peptide)
chain: CARTRRSWVWAGNASASA
B20: FS-2827 (peptide)
chain: CARTKRFSHTAGNASASA
B21: HC2298 (peptide)
chain: CADTEVVTSTAGNASASA
B22: FS-2877 (peptide)
chain: CAPSKRGNSTAGNASASA
B23: FS-2829 (peptide)
chain: CARTKRHRSTAGNASASA
B24: HC1678 (peptide)
chain: CATEECSQHLAGNASASA
B25: HC97 (peptide)
chain: CAVVCYSMSYAGNASASA
B26: HC128 (peptide)
chain: CAEVVMSTWVAGNASASA
B27: FS-1089 (peptide)
chain: CASRYRFIRSAGNASASA
B28: FS-772 (peptide)
chain: CAFRIRTIRSAGNASASA
B29: FS-920 (peptide)
chain: CATPEDFVRSAGNASASA
B30: FS-1090 (peptide)
chain: CASRYRFVRSAGNASASA

Target: furin, P09958
Sequence (P09958 whole entry): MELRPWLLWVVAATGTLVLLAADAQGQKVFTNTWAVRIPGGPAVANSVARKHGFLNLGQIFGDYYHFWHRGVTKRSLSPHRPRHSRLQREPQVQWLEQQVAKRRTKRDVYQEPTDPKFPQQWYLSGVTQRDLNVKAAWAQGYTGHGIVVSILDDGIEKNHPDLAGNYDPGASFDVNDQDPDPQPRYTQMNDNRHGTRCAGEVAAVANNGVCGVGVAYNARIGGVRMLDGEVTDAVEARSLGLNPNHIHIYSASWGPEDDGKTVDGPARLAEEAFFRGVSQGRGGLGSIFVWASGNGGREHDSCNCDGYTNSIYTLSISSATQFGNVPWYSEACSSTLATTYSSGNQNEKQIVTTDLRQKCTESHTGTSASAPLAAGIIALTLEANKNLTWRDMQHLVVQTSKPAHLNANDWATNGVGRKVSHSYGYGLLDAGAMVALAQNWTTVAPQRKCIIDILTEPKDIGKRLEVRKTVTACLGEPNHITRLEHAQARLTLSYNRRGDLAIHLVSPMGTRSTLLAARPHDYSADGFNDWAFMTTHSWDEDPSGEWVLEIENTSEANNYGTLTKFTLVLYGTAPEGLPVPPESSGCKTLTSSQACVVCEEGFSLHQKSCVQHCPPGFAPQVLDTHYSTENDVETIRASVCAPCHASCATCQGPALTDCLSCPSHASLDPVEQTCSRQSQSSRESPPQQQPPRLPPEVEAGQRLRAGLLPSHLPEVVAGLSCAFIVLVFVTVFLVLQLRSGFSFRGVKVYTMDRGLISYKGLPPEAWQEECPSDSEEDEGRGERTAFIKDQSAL
Assay: furin cleavage Z-score vs untreated control; higher = more cleavage, active = 3.5 or more, inactive = 1 or less, 8 variable residues between constant flanks
How it was run: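 Reactions of 0.01 ml ran for 7.5, 15 or 30 min in 50 mM HEPES pH 7.5 with CaCl2 and NaCl, at 1:10 enzyme:substrate. In them, purified furin acted on bead-held 8-mer peptides fused to a cDNA oligonucleotide. The cleavage Z-score was obtained by lowess-adjusting log sequencing counts of released DNA against furin-free reactions and scaling by median absolute deviation.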

Row | Sequence | furin cleavage Z-score (7.5 min) | furin cleavage Z-score (15 min) | furin cleavage Z-score (30 min)
1 | B1 | -0.102 (inactive) | 2.02 | -0.964 (inactive)
2 | B2 | -2.04 (inactive) | -0.417 (inactive) | -1.57 (inactive)
3 | B3 | -0.517 (inactive) | 2.75 | 0.14 (inactive)
4 | B4 | 12.4 (active) | 11.6 (active) | 8.72 (active)
5 | B5 | 2.08 | 5.18 (active) | 6.19 (active)
6 | B6 | 2.23 | 1.5 | -1.01 (inactive)
7 | B7 | 9.15 (active) | 11 (active) | 8.17 (active)
8 | B8 | -0.268 (inactive) | -1.13 (inactive) | 0.163 (inactive)
9 | B9 | 0.274 (inactive) | 0.951 (inactive) | 1.86
10 | B10 | 4.31 (active) | 4.67 (active) | 5.64 (active)
11 | B11 | -0.288 (inactive) | -0.347 (inactive) | 0.258 (inactive)
12 | B12 | 1.12 | 0.147 (inactive) | 0.968 (inactive)
13 | B13 | -0.833 (inactive) | 1.19 | 3.46
14 | B14 | 2.5 | 3.65 (active) | 6.25 (active)
15 | B15 | 6.96 (active) | 8.23 (active) | 7.55 (active)
16 | B16 | 0.00727 (inactive) | -0.299 (inactive) | 0.871 (inactive)
17 | B17 | 0.0621 (inactive) | -0.697 (inactive) | -0.462 (inactive)
18 | B18 | -0.0765 (inactive) | 0.134 (inactive) | 0.486 (inactive)
19 | B19 | 0.299 (inactive) | -0.875 (inactive) | 3.19
20 | B20 | 1.99 | 3.53 (active) | 5.48 (active)
21 | B21 | -0.856 (inactive) | -0.105 (inactive) | -0.202 (inactive)
22 | B22 | -0.745 (inactive) | -0.0005 (inactive) | 0.164 (inactive)
23 | B23 | 2.1 | 4.17 (active) | 5.45 (active)
24 | B24 | -0.115 (inactive) | 0.32 (inactive) | 0.469 (inactive)
25 | B25 | -0.487 (inactive) | -0.359 (inactive) | 1.4
26 | B26 | -0.73 (inactive) | -0.446 (inactive) | -0.0354 (inactive)
27 | B27 | 9.42 (active) | 10.5 (active) | 7.95 (active)
28 | B28 | 12.7 (active) | 13.4 (active) | 9.8 (active)
29 | B29 | -0.0484 (inactive) | -0.138 (inactive) | -0.221 (inactive)
30 | B30 | 10.3 (active) | 8.88 (active) | 7.53 (active)
